This note sets out measurements from PMC7862700, “An all-to-all approach to the identification of sequence-specific readers for epigenetic DNA modifications on cytosine”.

Holding throughout (test): DAPPL (digital affinity profiling via proximity ligation, sequencing); 10 mM Tris-HCl pH 7.5, 50 mM NaCl, 1 mM DTT, 4% glycerol, room temperature, 30 min; GST-TFs on glutathione beads, 16-mer random dsDNA library, 0.1% formaldehyde crosslink after washing; high values mean tight binding
For one assay, the target named is T1, FLI1 (Homo sapiens, UniProt Q01543 1-452).
T1 sequence: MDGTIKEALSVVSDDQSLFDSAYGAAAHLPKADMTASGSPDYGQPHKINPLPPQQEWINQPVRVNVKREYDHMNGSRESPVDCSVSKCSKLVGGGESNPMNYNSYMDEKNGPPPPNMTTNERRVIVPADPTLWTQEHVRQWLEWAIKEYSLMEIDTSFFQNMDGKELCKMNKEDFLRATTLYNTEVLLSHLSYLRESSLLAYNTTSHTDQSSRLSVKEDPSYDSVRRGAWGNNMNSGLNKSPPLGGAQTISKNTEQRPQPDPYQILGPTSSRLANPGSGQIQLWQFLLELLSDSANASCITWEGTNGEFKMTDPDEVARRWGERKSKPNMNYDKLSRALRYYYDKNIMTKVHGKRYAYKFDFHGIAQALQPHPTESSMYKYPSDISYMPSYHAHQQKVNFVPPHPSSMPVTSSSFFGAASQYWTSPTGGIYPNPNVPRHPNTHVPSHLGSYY
The conditions noted are these: protein: recombinant; tags: N-terminal GST; dsDNA, one strand shown. The method, boiled down:
(§1)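 Binding signal is each hexamer's read frequency for a factor divided by its frequency in the tag-only sample. The factors were GST-fused human transcription factors from yeast, captured on glutathione beads, DNA-barcoded and pooled with that sample. Pools were incubated with 200 nmole of a random double-stranded 16-mer DNA library in Tris/NaCl/DTT/glycerol buffer at room temperature for 30 min, then washed, crosslinked with 0.1% formaldehyde, proximity-ligated with BsaI/T4 ligase (1 h, 37 °C), PCR-amplified and sequenced on an Illumina NextSeq500.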

The target in a further assay is T2, ELK1 (Homo sapiens, UniProt P19419 1-428).
T2 sequence: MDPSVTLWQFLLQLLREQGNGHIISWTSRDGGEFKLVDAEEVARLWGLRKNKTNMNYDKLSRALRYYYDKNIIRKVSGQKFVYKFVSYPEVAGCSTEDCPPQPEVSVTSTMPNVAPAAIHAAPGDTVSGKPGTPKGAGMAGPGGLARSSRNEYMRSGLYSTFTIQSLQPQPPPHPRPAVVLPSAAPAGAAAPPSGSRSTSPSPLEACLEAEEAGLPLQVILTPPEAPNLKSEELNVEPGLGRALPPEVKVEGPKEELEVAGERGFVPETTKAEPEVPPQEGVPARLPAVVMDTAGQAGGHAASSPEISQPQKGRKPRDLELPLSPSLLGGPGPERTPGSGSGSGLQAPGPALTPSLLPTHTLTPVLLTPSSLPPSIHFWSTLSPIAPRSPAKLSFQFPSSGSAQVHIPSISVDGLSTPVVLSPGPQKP
The settings on record: protein: recombinant; tags: N-terminal GST; dsDNA, one strand shown. The method in brief:
as §1

The next assay deals with T3, GABPA (Homo sapiens, UniProt Q06546 1-454).
T3 sequence: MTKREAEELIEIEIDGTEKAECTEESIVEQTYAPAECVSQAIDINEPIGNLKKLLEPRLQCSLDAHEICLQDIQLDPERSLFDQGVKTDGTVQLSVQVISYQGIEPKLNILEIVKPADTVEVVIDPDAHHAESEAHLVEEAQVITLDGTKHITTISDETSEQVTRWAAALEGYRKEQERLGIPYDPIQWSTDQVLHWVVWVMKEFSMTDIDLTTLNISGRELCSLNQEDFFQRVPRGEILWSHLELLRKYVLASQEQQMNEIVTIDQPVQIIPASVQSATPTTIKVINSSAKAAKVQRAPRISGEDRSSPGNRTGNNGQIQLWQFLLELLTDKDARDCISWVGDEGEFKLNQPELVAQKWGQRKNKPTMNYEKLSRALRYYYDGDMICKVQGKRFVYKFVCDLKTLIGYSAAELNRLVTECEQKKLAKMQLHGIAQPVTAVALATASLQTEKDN
The settings on record: protein: recombinant; tags: N-terminal GST; dsDNA, one strand shown. The method in brief:
as §1

For the next assay, the target named is ELF1 (Homo sapiens, UniProt P32519 1-619). The settings on record: protein: recombinant; tags: N-terminal GST; dsDNA, one strand shown. The method, boiled down: as §1
A further assay has as its target T4, EHF (Homo sapiens, UniProt Q9NZC4 1-300).
T4 sequence: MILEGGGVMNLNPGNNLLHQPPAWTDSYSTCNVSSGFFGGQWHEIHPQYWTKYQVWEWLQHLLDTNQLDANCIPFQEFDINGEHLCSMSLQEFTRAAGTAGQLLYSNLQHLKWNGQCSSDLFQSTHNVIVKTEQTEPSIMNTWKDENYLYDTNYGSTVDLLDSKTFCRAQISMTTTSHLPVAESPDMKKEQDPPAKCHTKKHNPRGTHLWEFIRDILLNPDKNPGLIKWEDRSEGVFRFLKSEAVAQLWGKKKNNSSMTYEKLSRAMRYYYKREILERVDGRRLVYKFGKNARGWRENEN
The settings on record: protein: recombinant; tags: N-terminal GST; dsDNA, one strand shown. The method in brief:
as §1

A further assay concerns the target SPI1 (Homo sapiens, UniProt P17947 1-270). The conditions noted are these: protein: recombinant; tags: N-terminal GST; dsDNA, one strand shown. The method, boiled down: as §1
Another assay has as its target SPIB (Homo sapiens, UniProt Q01892 1-262). The settings on record: protein: recombinant; tags: N-terminal GST; dsDNA, one strand shown. The method, boiled down: as §1
The target in a further assay is T5, ELK3 (Homo sapiens, UniProt P41970 1-407).
T5 sequence: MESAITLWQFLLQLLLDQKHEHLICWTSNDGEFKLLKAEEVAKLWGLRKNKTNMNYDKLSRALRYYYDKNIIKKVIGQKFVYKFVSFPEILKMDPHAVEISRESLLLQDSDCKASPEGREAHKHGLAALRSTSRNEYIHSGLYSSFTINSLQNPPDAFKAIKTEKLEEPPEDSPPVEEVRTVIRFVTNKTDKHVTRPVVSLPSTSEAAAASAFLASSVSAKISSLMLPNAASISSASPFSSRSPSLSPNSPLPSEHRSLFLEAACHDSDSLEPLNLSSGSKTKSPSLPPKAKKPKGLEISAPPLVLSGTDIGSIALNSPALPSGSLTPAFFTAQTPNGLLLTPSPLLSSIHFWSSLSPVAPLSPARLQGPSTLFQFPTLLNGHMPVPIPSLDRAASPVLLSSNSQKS
The conditions noted are these: protein: recombinant; tags: N-terminal GST; dsDNA, one strand shown. The method in brief: as §1

Another assay addresses ETV5 (Homo sapiens, UniProt P41161 1-510). The conditions noted are these: protein: recombinant; tags: N-terminal GST; dsDNA, one strand shown. The method, boiled down:
as §1

The target of another assay is HSF1 (Homo sapiens, UniProt Q00613 1-529). The settings on record: protein: recombinant; tags: N-terminal GST; chain copies: 3; dsDNA, one strand shown. The method in brief:
as §1

The target of a further assay is T6, SPIC (Homo sapiens, UniProt Q8N5J4 1-248).
T6 sequence: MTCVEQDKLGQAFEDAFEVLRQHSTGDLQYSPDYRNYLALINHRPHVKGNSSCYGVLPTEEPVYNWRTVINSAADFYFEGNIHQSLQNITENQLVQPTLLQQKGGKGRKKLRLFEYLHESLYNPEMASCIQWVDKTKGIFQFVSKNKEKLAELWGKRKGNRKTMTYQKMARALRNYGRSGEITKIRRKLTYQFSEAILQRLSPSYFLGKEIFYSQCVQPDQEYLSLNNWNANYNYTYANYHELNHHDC
The settings on record: protein: recombinant; tags: N-terminal GST; dsDNA, one strand shown. The method, boiled down: as §1

Another assay has as its target ELF4 (Homo sapiens, UniProt Q99607 1-663). The conditions noted are these: protein: recombinant; tags: N-terminal GST; dsDNA, one strand shown. The method, boiled down:
as §1

The next assay concerns the target T7, ELK4 (Homo sapiens, UniProt P28324-2 1-405).
T7 sequence: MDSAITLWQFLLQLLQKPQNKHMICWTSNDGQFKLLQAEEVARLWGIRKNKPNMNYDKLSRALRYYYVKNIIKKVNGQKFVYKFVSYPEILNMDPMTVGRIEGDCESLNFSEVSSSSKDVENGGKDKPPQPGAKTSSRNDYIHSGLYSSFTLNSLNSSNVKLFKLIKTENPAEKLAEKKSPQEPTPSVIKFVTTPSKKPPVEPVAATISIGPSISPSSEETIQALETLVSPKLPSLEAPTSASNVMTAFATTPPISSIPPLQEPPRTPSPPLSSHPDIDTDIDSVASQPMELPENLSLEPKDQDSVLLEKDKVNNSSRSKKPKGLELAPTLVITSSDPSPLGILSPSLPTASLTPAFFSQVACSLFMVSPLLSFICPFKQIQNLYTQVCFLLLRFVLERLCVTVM
The conditions noted are these: protein: recombinant; tags: N-terminal GST; dsDNA, one strand shown. The method in brief: as §1

In a further assay the target is T8, ETV2 (Homo sapiens, UniProt O00321 1-342).
T8 sequence: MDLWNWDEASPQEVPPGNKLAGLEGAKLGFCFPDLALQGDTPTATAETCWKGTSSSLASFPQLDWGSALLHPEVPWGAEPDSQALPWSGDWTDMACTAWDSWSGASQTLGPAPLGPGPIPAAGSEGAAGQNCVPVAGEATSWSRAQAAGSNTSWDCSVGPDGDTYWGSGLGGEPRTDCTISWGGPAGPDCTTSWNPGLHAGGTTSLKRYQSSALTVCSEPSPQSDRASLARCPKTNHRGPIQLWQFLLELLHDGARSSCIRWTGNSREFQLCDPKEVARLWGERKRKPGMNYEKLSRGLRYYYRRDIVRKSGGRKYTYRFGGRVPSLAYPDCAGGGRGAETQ
The conditions noted are these: protein: recombinant; tags: N-terminal GST; dsDNA, one strand shown. The method in brief:
as §1

A further assay concerns the target T9, ELF3 (Homo sapiens, UniProt P78545 1-371).
T9 sequence: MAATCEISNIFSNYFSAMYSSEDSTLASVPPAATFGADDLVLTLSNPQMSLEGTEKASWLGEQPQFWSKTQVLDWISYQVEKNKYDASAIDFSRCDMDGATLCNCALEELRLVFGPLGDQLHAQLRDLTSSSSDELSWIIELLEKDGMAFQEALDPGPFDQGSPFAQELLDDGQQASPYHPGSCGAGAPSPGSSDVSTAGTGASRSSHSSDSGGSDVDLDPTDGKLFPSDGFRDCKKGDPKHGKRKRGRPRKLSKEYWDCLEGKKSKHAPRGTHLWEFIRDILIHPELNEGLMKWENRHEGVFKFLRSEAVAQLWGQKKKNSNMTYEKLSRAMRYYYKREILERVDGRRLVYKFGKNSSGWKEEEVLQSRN
The conditions noted are these: protein: recombinant; tags: N-terminal GST; dsDNA, one strand shown. The method in brief:
as §1

Chain of ELF4 (Q99607 whole entry): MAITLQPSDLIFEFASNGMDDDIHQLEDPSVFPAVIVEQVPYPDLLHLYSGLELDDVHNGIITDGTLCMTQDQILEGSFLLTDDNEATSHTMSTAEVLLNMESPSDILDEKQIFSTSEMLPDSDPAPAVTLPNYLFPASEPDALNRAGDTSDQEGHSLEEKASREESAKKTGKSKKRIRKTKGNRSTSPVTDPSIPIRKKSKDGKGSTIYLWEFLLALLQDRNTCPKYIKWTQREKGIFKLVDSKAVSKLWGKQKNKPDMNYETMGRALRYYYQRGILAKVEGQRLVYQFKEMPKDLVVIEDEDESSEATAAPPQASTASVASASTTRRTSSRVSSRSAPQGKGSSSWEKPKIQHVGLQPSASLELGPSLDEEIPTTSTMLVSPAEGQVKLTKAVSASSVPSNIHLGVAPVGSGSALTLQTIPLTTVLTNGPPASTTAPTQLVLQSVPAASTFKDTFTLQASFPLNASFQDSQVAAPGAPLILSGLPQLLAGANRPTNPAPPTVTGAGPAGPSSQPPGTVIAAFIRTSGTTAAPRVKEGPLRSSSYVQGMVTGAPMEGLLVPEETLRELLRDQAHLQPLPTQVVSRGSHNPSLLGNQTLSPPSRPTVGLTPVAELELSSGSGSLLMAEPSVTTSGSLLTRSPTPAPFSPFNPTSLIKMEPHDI
Chain of ETV5 (P41161 whole entry): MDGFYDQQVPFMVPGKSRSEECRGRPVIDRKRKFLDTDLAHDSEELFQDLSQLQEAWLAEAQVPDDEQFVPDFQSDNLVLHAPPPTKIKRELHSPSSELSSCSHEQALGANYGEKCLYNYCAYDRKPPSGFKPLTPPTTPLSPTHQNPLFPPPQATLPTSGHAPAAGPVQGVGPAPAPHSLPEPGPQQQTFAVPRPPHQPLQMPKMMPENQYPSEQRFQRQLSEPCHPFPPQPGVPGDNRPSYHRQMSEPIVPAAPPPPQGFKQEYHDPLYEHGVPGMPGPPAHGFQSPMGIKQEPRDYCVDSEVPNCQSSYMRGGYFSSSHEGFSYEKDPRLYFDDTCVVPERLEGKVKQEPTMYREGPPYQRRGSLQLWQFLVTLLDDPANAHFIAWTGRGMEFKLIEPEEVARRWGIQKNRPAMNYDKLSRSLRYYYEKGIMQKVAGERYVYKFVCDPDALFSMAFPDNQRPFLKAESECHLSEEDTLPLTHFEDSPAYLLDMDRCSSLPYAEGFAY
Chain of SPIB (Q01892 whole entry): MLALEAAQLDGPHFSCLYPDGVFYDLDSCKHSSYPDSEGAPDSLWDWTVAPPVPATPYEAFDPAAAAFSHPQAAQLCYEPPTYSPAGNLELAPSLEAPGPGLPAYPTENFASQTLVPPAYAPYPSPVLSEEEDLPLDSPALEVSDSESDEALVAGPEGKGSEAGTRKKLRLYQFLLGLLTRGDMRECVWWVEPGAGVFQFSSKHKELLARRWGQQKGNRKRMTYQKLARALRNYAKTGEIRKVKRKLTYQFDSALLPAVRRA
Chain of HSF1 (Q00613 whole entry): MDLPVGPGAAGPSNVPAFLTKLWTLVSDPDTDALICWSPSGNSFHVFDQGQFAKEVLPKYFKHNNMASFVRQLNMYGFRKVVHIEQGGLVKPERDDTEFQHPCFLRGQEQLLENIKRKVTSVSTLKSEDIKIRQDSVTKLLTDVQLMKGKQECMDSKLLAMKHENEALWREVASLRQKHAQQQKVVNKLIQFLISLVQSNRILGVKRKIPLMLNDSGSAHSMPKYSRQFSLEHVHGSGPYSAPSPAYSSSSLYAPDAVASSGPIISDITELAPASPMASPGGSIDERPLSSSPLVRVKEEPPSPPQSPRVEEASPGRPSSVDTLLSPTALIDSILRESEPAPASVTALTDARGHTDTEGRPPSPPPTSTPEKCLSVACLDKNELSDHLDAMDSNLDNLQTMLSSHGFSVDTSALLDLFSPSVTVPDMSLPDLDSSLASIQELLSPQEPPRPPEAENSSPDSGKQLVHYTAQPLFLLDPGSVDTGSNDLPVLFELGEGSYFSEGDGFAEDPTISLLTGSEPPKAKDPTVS
Chain of ELF1 (P32519 whole entry): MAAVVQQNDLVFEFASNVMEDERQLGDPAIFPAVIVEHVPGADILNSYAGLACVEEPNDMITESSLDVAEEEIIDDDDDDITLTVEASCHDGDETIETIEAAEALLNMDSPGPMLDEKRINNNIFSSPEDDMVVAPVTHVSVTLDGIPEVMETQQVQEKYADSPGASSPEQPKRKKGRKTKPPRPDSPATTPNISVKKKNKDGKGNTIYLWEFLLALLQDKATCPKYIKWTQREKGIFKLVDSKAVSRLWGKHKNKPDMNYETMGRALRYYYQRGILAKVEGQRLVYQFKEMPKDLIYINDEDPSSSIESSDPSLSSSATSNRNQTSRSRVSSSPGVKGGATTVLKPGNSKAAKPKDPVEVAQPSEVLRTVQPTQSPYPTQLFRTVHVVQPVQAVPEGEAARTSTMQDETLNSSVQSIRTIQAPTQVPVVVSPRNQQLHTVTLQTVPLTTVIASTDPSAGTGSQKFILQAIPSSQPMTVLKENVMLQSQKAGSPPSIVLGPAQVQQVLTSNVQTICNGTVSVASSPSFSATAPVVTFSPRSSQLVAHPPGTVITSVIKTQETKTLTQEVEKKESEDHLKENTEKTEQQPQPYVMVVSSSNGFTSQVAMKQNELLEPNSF

For AAAGGT, the binding signal in the assay with FLI1 was 1.1 fold enrichment (6-mer frequency, TF over GST control); in the assay with ELK1, 1.06 fold enrichment (6-mer frequency, TF over GST control); with GABPA, 1.1 fold enrichment (6-mer frequency, TF over GST control); in the assay with ELF1 it was 1.07 fold enrichment (6-mer frequency, TF over GST control); with EHF, 1.06 fold enrichment (6-mer frequency, TF over GST control); in the assay with SPI1 it was 1.01 fold enrichment (6-mer frequency, TF over GST control). Also, the binding signal in the assay with SPIB is 1.02 fold enrichment (6-mer frequency, TF over GST control); in the assay with ELK3 it was 1.05 fold enrichment (6-mer frequency, TF over GST control); with ETV5, 1.05 fold enrichment (6-mer frequency, TF over GST control); with HSF1 it was 1.02 fold enrichment (6-mer frequency, TF over GST control); in the assay with SPIC, 1.09 fold enrichment (6-mer frequency, TF over GST control); in the assay with ELF4 it was 1.02 fold enrichment (6-mer frequency, TF over GST control). Besides, the binding signal in the assay with ELK4 is 1.05 fold enrichment (6-mer frequency, TF over GST control); in the assay with ETV2, 1.06 fold enrichment (6-mer frequency, TF over GST control); with ELF3, 1.17 fold enrichment (6-mer frequency, TF over GST control).
